The results in this text go back to PubChem BioAssay (Tox21).

Unmarked numbers belong to inactive results. The call rests on the fitted dose curve; in most records, active means well fitted activation curve with a large enough effect in the repeat runs; inconclusive means weak or mixed curves; inactive means flat fitted curve, though single readings scatter.
On the % scale 0 is the no-effect control and ±100 the full control effect.

The nature of the assay: Caspase-3/7 induction in CHO-K1 cells by small molecules, qHTS assay (AID 1346980). Further: nearly all actives have a fitted effect of over 15% in size. Particulars: CHO-K1 caspase-3/7 induction, Caspase-Glo luminescence, 17 h; series mostly up to 92.4 µM; caspase-3/7 activation: at the top concentration. The text has this:
National Center for Advancing Translational Sciences [NCATS]
NIH Chemical Genomics Center [NCGC]
U.S. Environmental Protection Agency [EPA]
National Institutes of Environmental Health Sciences [NIEHS]
National Toxicology Program [NTP]
Apoptosis is a process of programmed cell death and plays a central role in the development of multicellular organisms. It is a highly regulated process and induces cell death by activating caspases, which are the members of cysteine aspartic acid-specific protease (caspase) family. Caspases involved in apoptosis are classified by their mechanism of action as initiator caspases (caspase-2, -8, -9 and -10) and executioner caspases (caspase-3, -6, and -7). Inhibition of apoptosis results in number of cancers, autoimmune diseases, inflammatory diseases and viral infection. To identify small molecule compounds that induce apoptosis, a homogeneous, luminescent Caspase-Glo 3/7 assay was used. Wild type CHO-K1 cells were used to screen Tox21 libraries for identifying caspase-3/7 activity inducers.
CHO-K1 cells were dispensed at 1,500 per well in 5uL of culture medium into white solid bottom 1536-well plates (Corning Life Sciences, Corning, NY) using a Multidrop Combi (Thermo Scientific, Waltham, MA) dispenser. The assay plates were incubated at 37 C and 5% CO2 for 5hr, and then 23nL of compounds dissolved in DMSO and positive control were transferred using a Pintool station (Wako, San Diego, CA). The assay plates were incubated at 37C and 5% CO2 for 17hr. For caspase-3/7 activity read, 4uL of Caspase-Glo 3/7 reagent (Promega Corporation, Madison, WI) was added to each well of the assay plates using Flying Reagent Dispenser (FRD, Aurora Discovery, San Diego, CA) and incubated the assay plates at room temperature for 30min. The luminescence signal was quantified using a ViewLux plate reader (Perkin Elmer, Shelton, CT).
As for `CN(C1CCCCC1)S(=O)(=O)c1ccccc1N`, the “caspase-3/7 activation” value was -0.0957%.

With `CC(C)COC(=O)COc1ccc(Cl)cc1Cl`, the “caspase-3/7 activation” value is -0.627%. As to `CC(=O)OCC(=O)[C@@]1(O)[C@H](OC(C)=O)C[C@H]2[C@@H]3CCC4=CC(=O)C=C[C@]4(C)[C@@]3(F)[C@@H](O)C[C@@]21C`, the “caspase-3/7 activation” value was 0.321% [at 42.5 µM]. The value for `Cc1c(C(C)C)c(=O)n(-c2ccccc2)n1C` was 0.324% [at 42.5 µM]; that for `CCCCCCCCCCC` was 0.99%. The value for `CC(=O)OC(C)(C)Cc1ccccc1` was -0.0188%; that for `C=CCOCC(O)CCl` (stereo not given) was -0.139%. Take `CC1(N)CCC(C(C)(C)N)CC1` (stereo not given): the “caspase-3/7 activation” value was -0.775%. Under `c1ccccc1` stands -0.0295%; under `CC1=CC[C@H](CC=O)C1(C)C`, 0.0412%; under `CCOC(=O)CCc1ccccc1`, 0.568%. The value for `Cc1cccc(NC(=S)N(C)C)c1` was -0.516%; that for `O=C1OC(=O)c2ccccc21` was 0.484%. Regarding `O=C1CC[C@H](C(=O)N2CCCCC2)N1`, the “caspase-3/7 activation” value is 0.0682% [at 42.5 µM]. Regarding `O=c1cc(O)c(Cl)c[nH]1`, the “caspase-3/7 activation” value was -0.015% [at 42.5 µM].

On to `CC(=O)c1ccc2c(c1)CCCC2`, for which the “caspase-3/7 activation” value is 3.81%.

Turning to `CC1=NN(c2ccc(S(=O)(=O)O)cc2)C(=O)C1N=Nc1ccccc1` (stereo not given), the “caspase-3/7 activation” value was 0.994%. Under `COc1ccc(NS(=O)(=O)c2ccc(N)cc2)nn1` stands 0.797% [at 42.5 µM]; under `O=C(O)Cc1cccc(-c2cc(CCCCCCc3ccc(O[C@H]4O[C@H](CO)[C@@H](O)[C@H](O)[C@@H]4O)c(-c4cccc(CC(=O)O)c4)c3)ccc2O[C@H]2O[C@H](CO)[C@@H](O)[C@H](O)[C@@H]2O)c1`, 1.55% [at 0.349 µM]. As to `CCS(=O)(=O)CCn1c([N+](=O)[O-])cnc1C`, the “caspase-3/7 activation” value was -0.0181% [at 42.5 µM]. For `Cc1cccc(Nc2ccncc2S(=O)(=O)NC(=O)NC(C)C)c1`, the “caspase-3/7 activation” value is -1.21% [at 42.5 µM]. In the case of `CCN(CCC#N)c1ccccc1`, the “caspase-3/7 activation” value is 1.1%. The value for `CC(Cl)COP(=O)(OCC(C)Cl)OCC(C)Cl` (stereo not given) was -0.346%; that for `Nc1ccc(/C=C/c2ccc(N)cc2S(=O)(=O)O)c(S(=O)(=O)O)c1` was -0.823% [at 0.349 µM]; that for `CN=C(NC#N)NCCSCc1csc(N=C(N)N)n1` was 0.221% [at 42.5 µM]. The value for `CCCCCCCCCCCCC1CO1` (stereo not given) was 0.343%; that for `CCCCC(=O)N(C)C` was -0.305%; that for `CC(=O)Nc1ncc([N+](=O)[O-])s1` was 0.0112% [at 42.5 µM]. Under `N#CCCOCCOCCC#N` stands 1.97%; under `CCCOC(=O)CCCCC(=O)OCCC`, -0.925%.

As for `O=S(=O)(O)CCO`, the “caspase-3/7 activation” value is 0.183%. As to `C=CCCCCCCCCCCC`, the caspase-3/7 activation was 0.611% [at 8.39 µM].

As to `CC(C)CCCCCCOC(=O)C1CCCCC1C(=O)OCCCCCCC(C)C` (stereo not given), the “caspase-3/7 activation” value is 0.205%.

For the compound `CCOC(=O)CC#N`, the “caspase-3/7 activation” value was 0.438%. Under `C=C[Si](C)(C)O[Si](C)(C)C=C` stands -0.682%. For `CC(C)CCC(=O)CCC(C)C`, the “caspase-3/7 activation” value was 0.0035%. Under `CN[C@@H]1[C@H](O)[C@H](NC)[C@H]2O[C@@]3(O)C(=O)C[C@@H](C)O[C@H]3O[C@@H]2[C@H]1O` stands 0.186% [at 42.5 µM]. On to `CC(=O)OCCCc1ccccc1`, for which the “caspase-3/7 activation” value is -0.505%. With `O=C(Nc1cccc(C2=NCCN2)c1)Nc1cccc(C2=NCCN2)c1`, the caspase-3/7 activation was 0.277% [at 19 µM].

As to `Cc1ccccc1C`, the “caspase-3/7 activation” value was 0.271%.
